Reference: PubChem BioAssay (Tox21)
Records with an inconclusive call do not appear. Active and inactive are the calls of the source. Unless noted, the call rests on the fitted dose curve.

What was measured:
[1] = Nuclear factor erythroid 2-related factor 2/antioxidant responsive element (Nrf2/ARE) small molecule agonists: qHTS cell viability counter screen in human keratinocytes (AID 1919968; active means well fitted curve in the direction sought with a large enough effect in the repeat runs; an effect the other way counts as inactive or inconclusive; further: nearly all actives have a fitted effect of over 55% in size)
In short: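 Measured as CellTiter-Fluor fluorescence, this readout tracks cytotoxicity in the same wells as the ARE-luciferase screen. HaCaT reporter cells (1,500/well) received compounds after a 5 h pre-incubation and were exposed for 23 h.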

[2] = biological target: Gonadotropin-releasing hormone receptor (Homo sapiens) (UniProt P30968); assay: Human gonadotropin-releasing hormone receptor (GnRHR) small molecule agonists, calcium flux assay in GnRHR-HEK293 cells (AID 1920063); further: nearly all actives have a fitted effect of over 35% in size
Gonadotropin-releasing hormone receptor (Homo sapiens), sequence (P30968 whole entry, looked up): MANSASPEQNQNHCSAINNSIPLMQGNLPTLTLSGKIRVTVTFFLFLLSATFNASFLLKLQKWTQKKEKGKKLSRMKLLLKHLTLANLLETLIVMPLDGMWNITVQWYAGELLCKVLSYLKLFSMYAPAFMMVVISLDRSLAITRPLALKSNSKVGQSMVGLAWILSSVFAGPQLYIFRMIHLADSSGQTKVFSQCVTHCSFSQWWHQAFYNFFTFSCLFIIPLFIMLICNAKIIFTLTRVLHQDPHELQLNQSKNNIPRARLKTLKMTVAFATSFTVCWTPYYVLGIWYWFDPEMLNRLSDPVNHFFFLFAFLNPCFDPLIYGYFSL
In short: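 Fluorescence kinetics (480 nm excitation, 540 nm emission; 3 min, 1 s steps) report calcium mobilisation in human GnRHR-HEK293 cells in agonist mode. Dye incubation: 1 h, 37 C.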

[3] = biological target: KiSS-1 receptor (Homo sapiens) (UniProt Q969F8); assay: Human kisspeptin (KISS1R) small molecule agonists, calcium flux assay in KISS1R-HEK293 cells (AID 1920064; active means well fitted curve in the direction sought with a large enough effect in the repeat runs; an effect the other way counts as inactive or inconclusive)
KiSS-1 receptor (Homo sapiens), sequence (Q969F8 whole entry, looked up): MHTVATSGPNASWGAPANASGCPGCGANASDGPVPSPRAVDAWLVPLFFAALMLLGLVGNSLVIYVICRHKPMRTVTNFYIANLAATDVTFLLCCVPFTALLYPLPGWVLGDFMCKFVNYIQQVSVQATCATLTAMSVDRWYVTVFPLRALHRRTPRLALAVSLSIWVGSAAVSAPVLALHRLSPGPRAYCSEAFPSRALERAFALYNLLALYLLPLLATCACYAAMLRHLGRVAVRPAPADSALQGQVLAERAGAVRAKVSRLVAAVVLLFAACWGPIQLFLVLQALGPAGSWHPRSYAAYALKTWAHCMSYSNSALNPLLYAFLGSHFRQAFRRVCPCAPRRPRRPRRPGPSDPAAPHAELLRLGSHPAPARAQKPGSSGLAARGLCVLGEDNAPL
In short: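 Measures KISS1R agonism through calcium-sensitive dye fluorescence in stably transfected HEK293 cells, read for 3 min after pin-tool compound delivery; 15-point titrations in triplicate.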

[4] = G protein-coupled receptor (GPCR) small molecule agonists, calcium flux assay: HEK293 wild type cell line counter screen (AID 1920065)
In short: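 Readout: fluorescence at 480 nm excitation/540 nm emission, sampled at 1 s intervals for 3 min. Cells had been cultured 18 h, then dye-loaded 1 h at 37 C before compound or ATP addition.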

[5] = p53 small molecule agonists, cell-based qHTS assay with human liver microsomes: qHTS cell viability counter screen (AID 1963579); further: nearly all actives have a fitted effect of over 45% in size
In short: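 Cytotoxicity counter screen: p53RE-bla, 4,000 cells/well; 5 h settle, 37 C/5% CO2; cpd + HLM 0.5 mg/mL + NADPH 0.5 mg/mL (final); 16 h, 37 C; CellTiter-Glo, 30 min RT, luminescence.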

[6] = p53 small molecule agonists, cell-based qHTS assay with rat liver microsomes: qHTS cell viability counter screen (AID 1963580); further: nearly all actives have a fitted effect of over 45% in size
In short: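 p53RE-bla HCT-116 cells were exposed 16 h at 37 C to compounds with rat liver microsomes (0.5 mg/mL) and NADPH (0.5 mg/mL). Viability was measured in the same wells as ATP content by CellTiter-Glo luminescence.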

[7] = p53 small molecule agonists, cell-based qHTS assay: qHTS cell viability counter screen (AID 1963581); further: nearly all actives have a fitted effect of over 45% in size
In short: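 In the same plates used for the p53 bla reporter, HCT-116 cells given compounds for 16 h at 37 C received CellTiter-Glo; luminescence was recorded 30 min later at room temperature.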

[8] = biological target: 5-hydroxytryptamine receptor 2A (Homo sapiens) (UniProt P28223); assay: 5-hydroxytryptamine receptor 2A (HTR2A) small molecule agonists, cell-based qHTS assay (AID 1963587); further: nearly all actives have a fitted effect of over 30% in size
5-hydroxytryptamine receptor 2A (Homo sapiens), sequence (P28223 whole entry, looked up): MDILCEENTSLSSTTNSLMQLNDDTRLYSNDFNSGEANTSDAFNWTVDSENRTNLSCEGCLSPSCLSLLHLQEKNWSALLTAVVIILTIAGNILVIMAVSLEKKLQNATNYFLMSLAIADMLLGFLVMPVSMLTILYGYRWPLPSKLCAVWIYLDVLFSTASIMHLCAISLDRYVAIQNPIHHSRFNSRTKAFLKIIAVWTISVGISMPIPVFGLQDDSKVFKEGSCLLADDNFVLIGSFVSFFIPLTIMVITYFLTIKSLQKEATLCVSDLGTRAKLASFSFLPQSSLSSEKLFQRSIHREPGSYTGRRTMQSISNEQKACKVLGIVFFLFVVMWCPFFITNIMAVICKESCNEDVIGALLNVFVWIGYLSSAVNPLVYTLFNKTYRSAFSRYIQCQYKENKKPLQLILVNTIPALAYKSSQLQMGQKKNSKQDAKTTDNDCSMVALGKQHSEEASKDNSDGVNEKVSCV
In short: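 CHO cells stably expressing human HTR2A, plated 18 h, loaded with calcium dye 1 h at 37 C. Agonist mode: compounds added and intracellular calcium fluorescence recorded kinetically for 2 min at 1 sec intervals.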

[9] = biological target: Muscarinic acetylcholine receptor M1 (Homo sapiens) (UniProt P11229); assay: Cholinergic receptor muscarinic 1 (CHRM1) small molecule antagonists, cell-based qHTS assay (AID 1963588); further: nearly all actives have a fitted effect of over 40% in size
Muscarinic acetylcholine receptor M1 (Homo sapiens), sequence (P11229 whole entry, looked up): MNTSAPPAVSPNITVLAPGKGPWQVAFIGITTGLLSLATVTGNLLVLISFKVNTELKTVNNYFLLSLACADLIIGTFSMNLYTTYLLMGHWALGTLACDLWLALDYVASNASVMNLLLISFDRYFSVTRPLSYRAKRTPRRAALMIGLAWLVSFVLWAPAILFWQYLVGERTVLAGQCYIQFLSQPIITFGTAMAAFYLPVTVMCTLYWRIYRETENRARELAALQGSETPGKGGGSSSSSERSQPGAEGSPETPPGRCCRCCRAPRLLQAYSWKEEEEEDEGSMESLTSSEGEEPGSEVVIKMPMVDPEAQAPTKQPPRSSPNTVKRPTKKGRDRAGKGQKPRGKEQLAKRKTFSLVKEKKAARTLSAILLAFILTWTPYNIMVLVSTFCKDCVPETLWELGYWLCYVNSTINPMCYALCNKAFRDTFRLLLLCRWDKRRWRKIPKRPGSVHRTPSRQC
In short: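 CHRM1-CHO calcium-flux assay, antagonist mode. Cells were seeded 18 h, dye-loaded 1 h at 37 C and given compound for 5 min at RT, then acetylcholine was added at 50nM. FDSS fluorescence was read 3 min; 15 concentrations, three runs.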

[10] = biological target: Muscarinic acetylcholine receptor M1 (Homo sapiens) (UniProt P11229); assay: Cholinergic receptor muscarinic 1 (CHRM1) small molecule agonists, cell-based qHTS assay (AID 1963589); further: nearly all actives have a fitted effect of over 35% in size
In short: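 Each compound was tested at 15 concentrations across three independent runs on dye-loaded CHO cells stably expressing human CHRM1, reading intracellular calcium fluorescence kinetically at 1 sec intervals.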

[11] = cAMP Responsive Elements (CRE) small molecule agonists, cell-based qHTS assay (AID 1963590)
In short: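 Cell line: CRE-bla HEK 293T; medium DMEM/10% dialyzed FBS/0.1 mM NEAA/1 mM pyruvate/25 mM HEPES; 3 h compound exposure; beta-lactamase FRET readout after 2 h substrate loading at RT.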

[12] = cAMP Responsive Elements (CRE) small molecule antagonists, cell-based qHTS assay (AID 1963591; active means well fitted inhibition curve with a large enough effect in the signal ratio in the repeat runs, not every such curve was filed as active; the % refers to the signal ratio)
In short: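 Inhibition of NKH477-driven (0.25 uM final) CRE-beta-lactamase signal in HEK293T cells, 3 h compound exposure at 37 °C, detected by FRET substrate fluorescence.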

[13] = biological target: Beta-2 adrenergic receptor (Homo sapiens) (UniProt P07550); assay: Adrenergic beta2 receptor (ADRB2) small molecule antagonists, cell-based qHTS assay (AID 1963592); further: series mostly up to about 92 µM; nearly all actives have a fitted effect of over 50% in size
Beta-2 adrenergic receptor (Homo sapiens), sequence (P07550 whole entry, looked up): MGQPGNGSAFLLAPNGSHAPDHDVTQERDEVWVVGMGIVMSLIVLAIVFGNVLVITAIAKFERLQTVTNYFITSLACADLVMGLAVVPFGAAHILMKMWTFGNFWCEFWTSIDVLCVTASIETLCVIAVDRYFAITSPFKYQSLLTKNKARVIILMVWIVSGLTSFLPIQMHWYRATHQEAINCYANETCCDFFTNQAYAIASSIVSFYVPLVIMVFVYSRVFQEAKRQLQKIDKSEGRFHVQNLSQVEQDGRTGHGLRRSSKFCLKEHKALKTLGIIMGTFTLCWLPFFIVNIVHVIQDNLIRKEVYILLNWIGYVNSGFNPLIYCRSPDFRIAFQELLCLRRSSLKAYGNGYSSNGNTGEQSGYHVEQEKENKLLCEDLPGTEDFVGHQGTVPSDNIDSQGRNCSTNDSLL
In short: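 Cells (CHO, stable ADRB2 overexpression) incubated 18-20hr at 37C; compounds added from DMSO; agonist mix (1nM isoproterenol, 100uM IBMX, 25uM Ro-20-1724) added; 0.5hr RT; d2-cAMP and anti-cAMP-cryptate added; 1hr RT; 665/615 nm read.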

[14] = biological target: Beta-2 adrenergic receptor (Homo sapiens) (UniProt P07550); assay: Adrenergic beta2 receptor (ADRB2) small molecule agonists, cell-based qHTS assay (AID 1963593);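 further: CHO cells stably overexpressing human ADRB2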
In short: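 CHO cells stably over-expressing ADRB2 were plated overnight at 37C, then dosed with compounds plus a stimulation mix containing 100uM IBMX and 25uM Ro-20-1724 for 0.5hr at room temperature. cAMP was measured by HTRF competition, 1hr.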

[15] = biological target: D(2) dopamine receptor (Homo sapiens) (UniProt P14416); assay: Dopamine D2 receptor (DRD2) small molecule agonists, cell-based qHTS assay (AID 1963594); further: nearly all actives have a fitted effect of over 35% in size
D(2) dopamine receptor (Homo sapiens), sequence (P14416 whole entry, looked up): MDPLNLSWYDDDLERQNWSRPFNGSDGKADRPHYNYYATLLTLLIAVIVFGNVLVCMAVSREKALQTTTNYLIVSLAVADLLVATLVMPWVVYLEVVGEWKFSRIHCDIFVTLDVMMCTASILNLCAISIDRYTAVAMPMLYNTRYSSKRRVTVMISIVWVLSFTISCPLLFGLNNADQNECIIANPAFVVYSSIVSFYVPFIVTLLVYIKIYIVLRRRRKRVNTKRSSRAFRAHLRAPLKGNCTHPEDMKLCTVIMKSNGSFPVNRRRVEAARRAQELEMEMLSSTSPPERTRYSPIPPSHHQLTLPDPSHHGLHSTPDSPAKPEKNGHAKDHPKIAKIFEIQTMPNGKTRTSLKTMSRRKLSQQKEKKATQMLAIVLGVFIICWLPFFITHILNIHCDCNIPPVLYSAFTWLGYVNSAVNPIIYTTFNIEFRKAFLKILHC
In short: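 HEK293 cells stably expressing human DRD2, pre-treated with PDE inhibitor Ro20-1724 (0.1 mM final) and compound 10 min at room temperature, then stimulated with NKH477 (200nM […]) for 30 min. cAMP read by HTRF (665/620 nm).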

[16] = biological target: D(2) dopamine receptor (Homo sapiens) (UniProt P14416); assay: Dopamine D2 receptor (DRD2) small molecule antagonists, cell-based qHTS assay (AID 1963595; active means well fitted inhibition curve with a large enough effect in the signal ratio in the repeat runs, with a control signal flat; the % refers to the signal ratio)
In short: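 HTRF cAMP read-out at 665 and 620 nm emission (340 nm excitation). Antagonist mode: compounds were tested against 12 nM quinpirole in DRD2-HEK293 cells, with 200 nM NKH477 raising cAMP and 0.1 mM Ro20-1724 blocking its breakdown.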

[17] = p53 small molecule agonists, cell-based qHTS assay (AID 1963582; active means well fitted activation curve with a large enough effect in the signal ratio in the repeat runs, not every such curve was filed as active; the % refers to the signal ratio)
In short: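 Compounds are pin-transferred in DMSO onto p53RE-bla cells and incubated 16 h at 37 C. The B/G FRET beta-lactamase substrate is then applied for 2 h at RT and fluorescence recorded.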

[18] = biological target: 5-hydroxytryptamine receptor 2A (Homo sapiens) (UniProt P28223); assay: 5-hydroxytryptamine receptor 2A (HTR2A) small molecule antagonists, cell-based qHTS assay (AID 1963586); further: nearly all actives have a fitted effect of over 45% in size
In short: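 Antagonist-mode intracellular calcium assay: DOI (4 nM) added after 5 min compound pre-incubation at room temperature to dye-loaded HTR2A-CHO cells. Fluorescence followed for 3 min, sampled every second.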

[19] = p53 small molecule agonists, cell-based qHTS assay with rat liver microsomes (AID 1963578)
In short: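 Cells carrying a p53 response element–beta-lactamase reporter were plated and rested 5 h, then dosed with compound in DMSO plus rat liver microsomes and NADPH, each at 0.5 mg/mL final. After 16 h at 37 C, LiveBLAzer substrate was added for 2 h.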
On the % scale 0 is the no-effect control and ±100 the full control effect.

CC[n+]1ccccc1
inactive: Potency [1] | Potency [2] | Potency [3] | Potency [4] | Potency [5] | Potency [6] | Potency [7] | Potency [8] | Potency [9] | Potency [10] | Potency [11] | Potency [12] | Potency [13] | Potency [14] | Potency [15] | Potency [16]

COP(N)(=O)SC (configuration not stated)
inactive: Potency [1] | Potency [2] | Potency [3] | Potency [4] | Potency [5] | Potency [6] | Potency [7] | Potency [17] | Potency [18] | Potency [9] | Potency [11] | Potency [12] | Potency [14] | Potency [15] | Potency [16]

Brc1c(Br)c(Br)c(Br)c(Br)c1Br
inactive: activity change, negative = cytotoxicity [1] 1.17% [at 8.39 µM] | activity change [2] 0.959% [at 5.22 µM, stronger effect = higher value] | activation [3] -5.73% [at 6.97 µM] | activation [4] 0.0498% [at 5.23 µM] | activation [19] -3.05% [at 5.99 µM] | activity change, negative = cytotoxicity [6] 2.93% [at 5.99 µM] | activity change, negative = cytotoxicity [7] -11.2% [at 5.99 µM] | activation [17] 2.53% [at 5.99 µM] | activation [8] -1.65% [at 7.02 µM] | activity, negative = inhibition [9] 23.8% [at 5.58 µM] | activation [10] -0.148% [at 6.97 µM] | activation [11] -0.136% [at 8.39 µM] | activity change, negative = inhibition [12] -5.46% [at 8.39 µM] | activity change, negative = inhibition [13] -9.58% [at 8.39 µM] | activation [15] -0.47% [at 8.39 µM] | activity change, negative = inhibition [16] -0.734% [at 8.38 µM]
